Source: ChEMBL document CHEMBL3988442, “University of Dundee, Small-Polar-MMV Screening Library” (2021)
Out of some 48,000 compounds screened, about 13,000 (27%) showed an effect of 50% or more. Some of the results follow.

What follows are compounds tested on Wolbachia pipientis (assay: Anti-Wolbachia Cell-Based Screen). Details: 5 µM.
Type: functional
Set-up: scale not given: in the data most compounds retested in dose-response had high values
In the case of `O=C(NCC1CN(c2ncccn2)Cc2nccn2C1)c1cccnc1.O=C(O)C(F)(F)F` (stereo unspecified), the “Percent Effect” value is reported as 8.129%.
For `CC(C)c1nccn1CC1CCCN1Cc1nc2ccccc2n1C` (stereo unspecified), the “Percent Effect” value was -4.978%.
For `O=C1O[C@@H]2CN(S(=O)(=O)N3CCCC3)C[C@@H]2N1CCc1cccc(Cl)c1`, the “Percent Effect” value was 9.806%.
For `CCS(=O)(=O)N(C)c1ccc(C(=O)N2CCCC(C)C2)cc1` (stereo unspecified), the “Percent Effect” value was -1.245%.
With `CC(CN1CCOCC1)OC(=O)c1cccc2cn[nH]c12` (stereo unspecified) the “Percent Effect” value was -3.971%.
`C1CC(c2noc(C3CC3)n2)CN(Cc2noc(C3CC3)n2)C1` (stereo unspecified) was tested, and the “Percent Effect” value was 0.1706%.
With `CNC(=O)NC(=O)CN1CCN(CC2CC2)c2ccccc21` the “Percent Effect” value was 5.416%.
With `Cc1ccsc1CNC(=O)CCc1c(C)nc2cc(O)nn2c1C` the “Percent Effect” value was 106.8%.
In the case of `COc1ccccc1CN1C(=O)O[C@@H]2CN(c3ccccn3)C[C@@H]21`, the “Percent Effect” value is reported as 2.644%.
`CCc1ncc2c(n1)CN(CC1CCCCO1)CC2` (stereo unspecified) was tested, and the “Percent Effect” value was -28.59%.
`N#Cc1nccnc1N1CCN(CCOCc2ccccc2)CC1` was tested, and the “Percent Effect” value was 4.216%.
In the case of `COCC(=O)N1CCC(C(=O)N(C)CCCc2nccn2C)CC1`, the “Percent Effect” value is reported as -11.58%.
For `CN(C)c1cc(CNC(=O)c2ccc(=O)[nH]n2)ccn1`, the “Percent Effect” value was 0.8371%.
`COc1ccc(CN2C[C@@H]3COC[C@]3(CN(C)C)C2)cc1.O=C(O)C(F)(F)F.O=C(O)C(F)(F)F` was tested, and the “Percent Effect” value was 3.897%.
For `CC(C)C1CN(c2ncccc2Cl)CCC(=O)N1Cc1ccc(F)cc1` (stereo unspecified), the “Percent Effect” value was 6.297%.
`O=C([C@H]1CC[C@@H]2[C@@H](CCN2c2ncccn2)O1)N1CCCCO1` was tested, and the “Percent Effect” value was 84.25%.
With `CCc1cnc(N2CCc3cc(C(=O)NC)c(N(C)C)nc3CC2)nc1.O=C(O)C(F)(F)F` the “Percent Effect” value was 91.47%.
For `O=C(CCOc1ccccc1)N1CCC(Nc2cccnn2)CC1`, the “Percent Effect” value was -3.199%.
`Cc1cnn(CC2CCCN2C(=O)Cc2cn3ccsc3n2)c1` (stereo unspecified) was tested, and the “Percent Effect” value was 12.98%.
In the case of `CN1CCCN(C(=O)NCc2csc(Br)c2)CC1`, the “Percent Effect” value is reported as -2.09%.
For `Cc1nn(C)cc1-c1cc(C(=O)NCC(C)(C)c2ccc(F)cc2)n[nH]1`, the “Percent Effect” value was 130.7%.
With `CC(C)c1nn(C)c(Cl)c1CNCC(=O)N1CCN(C)CC1.Cl` the “Percent Effect” value was 99.42%.
`O=C1CO[C@H]2CN(S(=O)(=O)c3ccccc3)C[C@H]2N1CC1CCCCC1` was tested, and the “Percent Effect” value was -1.242%.
`O=C(NCc1cccnc1)C1=NN(c2ccccc2)C(=O)CN1` was tested, and the “Percent Effect” value was -0.2289%.
`O=C(O)c1cccnc1CN1CCOc2ccccc2C1` was tested, and the “Percent Effect” value was -4.779%.
For `COc1ccc(C)cc1NC(=O)c1c(C)cn(C)c1CC(=O)O`, the “Percent Effect” value was 106.8%.
For `CCn1cc(CN(C)C(=O)c2cccc(CCC(C)(C)O)c2)cn1`, the “Percent Effect” value was -2.58%.
For `Cl.O=C(c1cccnc1)N1CCC2(CC1)CNc1c(F)cccc12`, the “Percent Effect” value was 106.5%.
For `CN(CCOc1ccccc1)C(=O)Nc1cccn(C)c1=O`, the “Percent Effect” value was -7.911%.
In the case of `COc1ncccc1CNCc1c(C(C)C)nn(C)c1N(C)C`, the “Percent Effect” value is reported as 7.273%.
With `Fc1ccc(CN2CCOCC3(CCN(Cc4nccs4)C3)C2)cc1.O=C(O)C(F)(F)F.O=C(O)C(F)(F)F` (stereo unspecified) the “Percent Effect” value was 2.438%.
For `CSCC(=O)N1CCCC(n2ccnc2C(C)C)C1` (stereo unspecified), the “Percent Effect” value was -4.829%.
`CC(NCC1=Cc2cc(Cl)ccc2OC1)c1nnc2n1CCCC2` (stereo unspecified) was tested, and the “Percent Effect” value was 8.386%.
`COc1ccc(C(C)NC(=O)NCCCn2cncn2)cc1F` (stereo unspecified) was tested, and the “Percent Effect” value was 3.932%.
For `Cc1ccc(NC2CCN(C(=O)CCc3ccsc3)CC2)nn1`, the “Percent Effect” value was 107.5%.
In the case of `Fc1ccc(NCc2ncc[nH]2)cc1Br`, the “Percent Effect” value is reported as -22.04%.
For `O=C(NCc1ccccc1CN1CCCCC1)Nc1nncs1`, the “Percent Effect” value was -2.637%.
In the case of `Cn1ccnc1CN1CCC(Cc2ccccn2)CC1`, the “Percent Effect” value is reported as 101.7%.
In the case of `COCC(O)CN1CCC(NC(=O)c2cscc2C)CC1` (stereo unspecified), the “Percent Effect” value is reported as -6.433%.
For `CNC(=O)[C@H]1C[C@@H]2CN(S(=O)(=O)c3cccc(C)c3)C[C@@H]2N1C.O=C(O)C(F)(F)F`, the “Percent Effect” value was -8.978%.
For `COCCS(=O)(=O)N(Cc1ccsc1)c1ccccc1`, the “Percent Effect” value was -9.25%.
For `Oc1ccccc1-c1cc(-c2nc(C3CC3)n[nH]2)[nH]n1`, the “Percent Effect” value was -8.043%.
In the case of `CCn1ncnc1CN1CCC(CNC(=O)c2ccccc2C#N)C1` (stereo unspecified), the “Percent Effect” value is reported as 115.7%.
`Cc1noc([C@@H]2CCCN2C(=O)C2CCN(CC(N)=O)CC2)n1` was tested, and the “Percent Effect” value was 1.357%.
With `CCCNC(=O)CCC(=O)Nc1cc2sc(C)nc2cc1OC` the “Percent Effect” value was 9.826%.
In the case of `CCS(=O)(=O)N1Cc2[nH]nc(COCc3cccnc3)c2C1.O=C(O)C(F)(F)F`, the “Percent Effect” value is reported as 98.27%.
With `CCNc1ncc(C(=O)NCc2csc(C)n2)cn1` the “Percent Effect” value was -20.21%.
`Cc1cnn(CC(C)NCc2cc(=O)n3ccccc3n2)c1` (stereo unspecified) was tested, and the “Percent Effect” value was 4.155%.
`Cn1ccc(C(=O)N2CCC(Cc3cccc4ncccc34)C2)n1` (stereo unspecified) was tested, and the “Percent Effect” value was 142.2%.
For `CC(C)c1noc(C[S+]([O-])CC(=O)Nc2cc(F)ccc2F)n1` (stereo unspecified), the “Percent Effect” value was -11.5%.
For `CN1CCCC2(CCN(C(=O)CCn3cncn3)C2)C1=O` (stereo unspecified), the “Percent Effect” value was -41.8%.
With `CCN(CC)CCNC(=O)c1ccc(Cl)c(NS(C)(=O)=O)c1` the “Percent Effect” value was -1.52%.
`Cc1noc([C@H]2CC[C@@H]3[C@@H](CCN3S(C)(=O)=O)O2)n1` was tested, and the “Percent Effect” value was 5.645%.
With `CN(CC1CCCCO1)c1nc(-c2cccnc2)nc2c1CCNC2` (stereo unspecified) the “Percent Effect” value was -24.82%.
For `CCN1CCN(C2CCN(Cc3noc(C)n3)CC2)C1=O`, the “Percent Effect” value was 2.974%.
`O=C1CCSCC(C(=O)N2CCOCC2)N1` (stereo unspecified) was tested, and the “Percent Effect” value was -11.6%.
For `COCCn1ccc2cc(NC(=O)N(C)C(C)CSC)ccc21` (stereo unspecified), the “Percent Effect” value was 13.09%.
With `CNC(=O)N1CCC2(CC1)c1ncc(-c3cccc(F)c3)n1CCN2C.O=C(O)C(F)(F)F` the “Percent Effect” value was 101.8%.
For `Cc1nc(C)n(CC2CCCN(Cc3cccc(F)c3F)C2)n1` (stereo unspecified), the “Percent Effect” value was 100.4%.
For `CCc1nc(C)c(-c2nccn2CC2CCN(C3CCCC3)CC2)[nH]1`, the “Percent Effect” value was -19.3%.
`O=C(NC1CC(F)(F)C1)[C@]12COC[C@H]1CN(Cc1ccccc1)C2.O=C(O)C(F)(F)F` was tested, and the “Percent Effect” value was -29.2%.
For `O=C(c1cccc2c1OCO2)N1CCCC1c1noc(C2CC2)n1` (stereo unspecified), the “Percent Effect” value was -8.169%.
In the case of `CCc1c(C(=O)NC2CCS(=O)(=O)C2)cnn1-c1ccc(F)cc1` (stereo unspecified), the “Percent Effect” value is reported as 9.191%.
In the case of `O=C(c1cc(F)cc(F)c1)N1CCC(O)(C(F)(F)F)CC1`, the “Percent Effect” value is reported as 87.26%.
`Cc1ncc(CN(C)C(=O)Nc2ccc(CN3CCOC3=O)cc2)s1` was tested, and the “Percent Effect” value was 8.802%.
`CCOc1ncccc1C(=O)Nc1c(C)cnn1CC1CC1` was tested, and the “Percent Effect” value was 12.64%.
In the case of `Cc1noc(C)c1CN1C[C@@H](C(=O)O)[C@H](C(C)C)C1`, the “Percent Effect” value is reported as -19.42%.
With `COc1ccc(C)cc1NC(=O)Cn1nc(C)c(C#N)c1N` the “Percent Effect” value was -0.6679%.
`CC(C)OC(=O)N1CCC(c2nnc(Cn3ccnc3)n2C)CC1` was tested, and the “Percent Effect” value was 96.34%.
`Cc1ncc2c(n1)CN(C(C(N)=O)c1ccc(F)cc1)CC2` (stereo unspecified) was tested, and the “Percent Effect” value was -2.692%.
For `CCN1CCCC(CN(C)c2nccc(-c3ccc(C)nc3C)n2)C1` (stereo unspecified), the “Percent Effect” value was 89.59%.
With `O=C(O)C(F)(F)F.O=C(c1cnccn1)N1CCCC2(CCN(Cc3ccc(F)cc3)C2)C1` (stereo unspecified) the “Percent Effect” value was 8.086%.
With `CC(C)C(NC(=O)NCCNc1ncccn1)c1cccs1` (stereo unspecified) the “Percent Effect” value was 99.08%.
For `N#Cc1cccc(CN2CCCC2c2ccc[nH]2)c1` (stereo unspecified), the “Percent Effect” value was 7.816%.
`CCS(=O)(=O)N1CCC2(CC1)CCn1c(-c3cnn(C)c3)cnc12.O=C(O)C(F)(F)F` was tested, and the “Percent Effect” value was 2.009%.
With `O=C(Nc1ccccc1OC1CCOC1)c1cc[nH]n1` (stereo unspecified) the “Percent Effect” value was -3.911%.
